According to PubChem BioAssay (NCATS):
Inconclusive results are not listed. Activity calls are given as the source filed them. Calls come from the whole dose curve; as a rule, active = well fitted inhibition curve with a large enough effect; inconclusive = small, poorly fitted or top-dose-only effect; inactive = flat fitted curve, though single readings scatter.

Assays:
Assay in all cases: qHTS profiling for inhibitors of Plasmodium falciparum proliferation (AID 504749); note: nearly all actives have a fitted effect of over 60% in size
Settings in all cases: P. falciparum in erythrocytes, SYBR Green DNA, 72 h; series mostly up to 28.7 µM
[1] = tested on: CP238
Method in brief: (§1)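 Parasite proliferation within erythrocytes, 72 h exposure. Endpoint: SYBR Green I fluorescence after overnight lysis at room temperature. Controls: 0.29 uM artemisinin, DMSO.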

[2] = tested on: CP247
Method in brief: as §1

[3] = tested on: CP250
Method in brief: as §1

[4] = tested on: CP252
Method in brief: as §1

[5] = tested on: CP256
Method in brief: as §1

[6] = tested on: CP260
Method in brief: as §1

[7] = tested on: CP262
Method in brief: as §1

[8] = tested on: CP265
Method in brief: as §1

[9] = tested on: CP266
Method in brief: as §1

[10] = tested on: CP268
Method in brief: as §1

[11] = tested on: CP269
Method in brief: as §1

[12] = tested on: CP286
Method in brief: as §1

[13] = tested on: CP291
Method in brief: as §1

[14] = tested on: CP297
Method in brief: as §1

[15] = tested on: CP305
Method in brief: as §1

[16] = tested on: CP315
Method in brief: as §1

[17] = tested on: CP325
Method in brief: as §1

[18] = tested on: CP329
Method in brief: as §1

[19] = tested on: CP335
Method in brief: as §1

[20] = tested on: DFO2036
Method in brief: as §1

Measured: Potency

CC(=O)c1ccc2c(c1)N(CCCN(C)C)c1ccccc1S2
inactive: [1] | [2] | [3] | [4] | [5] | [6] | [7] | [8] | [9] | [10] | [11] | [12] | [13] | [14] | [15] | [16] | [17] | [18] | [19] | [20]

O=c1[nH]c(=O)c2[nH]c(=O)[nH]c2[nH]1
inactive: [1] | [2] | [3] | [4] | [5] | [6] | [7] | [8] | [9] | [10] | [11] | [12] | [13] | [14] | [15] | [16] | [17] | [18] | [19] | [20]

O=C1O[C@H]([C@@H](O)CO)C(O)=C1O
inactive: [1] | [2] | [3] | [4] | [5] | [6] | [7] | [8] | [9] | [10] | [11] | [12] | [13] | [14] | [15] | [16] | [17] | [18] | [19] | [20]

C[C@@H]1CN(c2c(F)c(F)c3c(=O)c(C(=O)O)cn(C4CC4)c3c2F)C[C@H](C)N1
inactive: [1] | [2] | [3] | [4] | [5] | [6] | [7] | [8] | [9] | [10] | [11] | [12] | [13] | [14] | [15] | [16] | [17] | [18] | [19] | [20]

CC1(C)[C@@H]2CC[C@@]1(C)C(=O)C2
inactive: [1] | [2] | [3] | [4] | [5] | [6] | [7] | [8] | [9] | [10] | [11] | [12] | [13] | [14] | [15] | [16] | [17] | [18] | [19] | [20]

CCCCCCCCCCCCOS(=O)(=O)O
inactive: [1] | [2] | [3] | [4] | [5] | [6] | [7] | [8] | [9] | [10] | [11] | [12] | [13] | [14] | [15] | [16] | [17] | [18] | [19] | [20]

CCOC(=O)c1ccc(O)cc1
inactive: [1] | [2] | [3] | [4] | [5] | [6] | [7] | [8] | [9] | [10] | [11] | [12] | [13] | [14] | [15] | [16] | [17] | [18] | [19] | [20]

NS(=O)(=O)c1cc2c(cc1Cl)NC(CSCc1ccccc1)=NS2(=O)=O
inactive: [1] | [2] | [3] | [4] | [5] | [6] | [7] | [8] | [9] | [10] | [11] | [12] | [13] | [14] | [15] | [16] | [17] | [18] | [19] | [20]

COc1ccc2c(c1)C(=O)N(CCc1ccc(S(=O)(=O)NC(=O)NC3CCCCC3)cc1)C(=O)C2(C)C
inactive: [1] | [2] | [3] | [4] | [5] | [6] | [7] | [8] | [9] | [10] | [11] | [12] | [13] | [14] | [15] | [16] | [17] | [18] | [19] | [20]

Nc1ccc(S(=O)(=O)Nc2ccccc2)cc1
inactive: [1] | [2] | [3] | [4] | [5] | [6] | [7] | [8] | [9] | [10] | [11] | [12] | [13] | [14] | [15] | [16] | [17] | [18] | [19] | [20]

Cc1cccc(C)c1NC(=O)CN(CC(=O)O)CC(=O)O
inactive: [1] | [2] | [3] | [4] | [5] | [6] | [7] | [8] | [9] | [10] | [11] | [12] | [13] | [14] | [15] | [16] | [17] | [18] | [19] | [20]

O=C(O)c1ccccc1-c1ccc(C(F)(F)F)cc1
inactive: [1] | [2] | [3] | [4] | [5] | [6] | [7] | [8] | [9] | [10] | [11] | [12] | [13] | [14] | [15] | [16] | [17] | [18] | [19] | [20]

Cc1cc(CC(=O)O)n(C)c1C(=O)c1ccc(Cl)cc1
inactive: [1] | [2] | [3] | [4] | [5] | [6] | [7] | [8] | [9] | [10] | [11] | [12] | [13] | [14] | [15] | [16] | [17] | [18] | [19] | [20]

Cc1ncc(COP(=O)(O)O)c(C=O)c1O
inactive: [1] | [2] | [3] | [4] | [5] | [6] | [7] | [8] | [9] | [10] | [11] | [12] | [13] | [14] | [15] | [16] | [17] | [18] | [19] | [20]

C[C@](N)(Cc1ccc(O)cc1)C(=O)O
inactive: [1] | [2] | [3] | [4] | [5] | [6] | [7] | [8] | [9] | [10] | [11] | [12] | [13] | [14] | [15] | [16] | [17] | [18] | [19] | [20]
